Laboratory results reported in the supplement of paper PMC12636033.
± gives the standard deviation of the averaged measurements. Whole data set: some 33,000 sequences, median “E-score (rank enrichment, -0.5 to 0.5)” near -0.0068, cut for the highest 2% near 0.24. The full list was thinned out, with the highest values kept by preference.

System: muMax20 (Max(13-93) K31hArg/K57hArg, M65Nle)
Test: PBM 8-mer E-score (E-score (rank enrichment, -0.5 to 0.5)); higher = stronger preferential binding
Protocol: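 Protein binding microarray (universal PBM chip covering all 10-mers in fixed probe flanks) with chemically synthesized human Max(13-93) bHLH-LZ analogs (not full-length Max) bearing noncanonical residues (hArg, Tha, Aib, Nle at 65) and aromatic Cys staples. Read-out per 8-mer (and its reverse complement): E-score (rank-based enrichment, -0.5 to 0.5) and Z-score of median probe intensity.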

Sequence	PBM 8-mer E-score
CCACATGA	0.225 ± 0.1
ATATATAT	0.155 ± 0.016
ACCGTCAA	-0.205 ± 0.0036
AAGCACTT	0.132 ± 0.045
ACAGGCCT	-0.0825 ± 0.039
ATCTAGTA	-0.00587 ± 0.017
CATAATAA	0.216 ± 0.021
GTTTTATA	0.261 ± 0.059
GGCACAGA	-0.0856 ± 0.03
GACGATAA	0.0693 ± 0.077
AACACATT	0.0928 ± 0.081
AGGCGCGC	0.115 ± 0.0093
AGTTGCAG	0.0866 ± 0.039
ACGTGACG	0.271 ± 0.058
AGCGTGAC	0.117 ± 0.086
CTGAAAGA	0.0447 ± 0.09
ATCTTGGC	-0.108 ± 0.011
AATACATA	0.255 ± 0.074
TCCCGACA	-0.0715 ± 0.11
GTCATACA	0.118 ± 0.021
CACGTGTA	0.444 ± 0.054
ATGCGATA	-0.0659 ± 0.018
CAGTATGA	0.138 ± 0.084
GCGTTTGA	-0.0646 ± 0.018
ACCCCTCC	0.155 ± 0.011

Sequence	PBM 8-mer E-score
CCGTAAAG	0.104 ± 0.11
GACCGTGC	-0.11 ± 0.054
ATTGTATG	0.139 ± 0.039
AGCATTAG	0.142 ± 0.042
GGTAAGGA	-0.00502 ± 0.057
CTCCTTAC	0.0913 ± 0.013
ATCAACAA	0.101 ± 0.048
AAAACATA	0.165 ± 0.084
AACGGCTG	-0.184 ± 0.1
CGCTGATA	-0.0375 ± 0.12
CATGTCTC	0.256 ± 0.015
ATTCTATG	0.109 ± 0.0098
CTTGTATA	0.136 ± 0.16
GCGGTTGA	-0.134 ± 0.11
CTACATAA	0.0871 ± 0.052
ATAAATAA	0.231 ± 0.0076
GACGTGGA	0.04 ± 0.064
CAAGAAAC	0.177 ± 0.047
CCTTTCAC	0.116 ± 0.056
GCCTCTCC	0.0347 ± 0.12
CCGTGCCG	-0.206 ± 0.017
ATTATGTG	0.164 ± 0.049
CGTGTATC	0.238 ± 0.025
CCGTGCAA	-0.0343 ± 0.018
AAAAACGT	0.249 ± 0.0044

Sequence	PBM 8-mer E-score
CTTGAGTC	-0.0129 ± 0.11
ACCGCGTG	0.294 ± 0.022
ATAAATTG	0.157 ± 0.013
ATTAGTAA	0.246 ± 0.00033
ACGTGGGG	0.16 ± 0.039
TATGGTAA	0.108 ± 0.0077
CCATGTCG	-0.0015 ± 0.13
GAAACGGC	0.0377 ± 0.059
CTCCCAGC	-0.118 ± 0.04
CATAGTCA	0.05 ± 0.035
AACGCGGA	-0.13 ± 0.019
CTCACGGA	-0.205 ± 0.023
CAGCCGTA	-0.128 ± 0.029
TTATTAAA	0.142 ± 0.044
GGTTAGTA	0.0601 ± 0.091
AAAAGATT	0.0851 ± 0.1
AATCACAG	-0.113 ± 0.046
AAAAGCTA	0.123 ± 0.0035
AGATGTTG	-0.125 ± 0.12
GCGTGCAC	0.208 ± 0.024
ATTCGCTA	0.0997 ± 0.028
GCAGGGCC	-0.171 ± 0.013
AAAACAGG	-0.0042 ± 0.15
TATTACAA	0.236 ± 0.041
AGTTCACC	-0.068 ± 0.0075

Sequence	PBM 8-mer E-score
AAAACATT	0.127 ± 0.061
CGAGCAGC	-0.0303 ± 0.083
ATAATACA	0.281 ± 0.027
GAGCATGC	0.217 ± 0.12
CTCTCTCA	-0.0954 ± 0.052
GGTAAGAA	0.0527 ± 0.1
ATAACTAT	0.241 ± 0.0068
CATGCAAC	0.327 ± 0.012
GAAGACGA	-0.0988 ± 0.065
CGACGGTC	-0.172 ± 0.15
CATACATA	0.163 ± 0.068
GGTGGTAA	0.0953 ± 0.084
CCAATAAA	0.266 ± 0.026
CCGTGGAC	-0.13 ± 0.12
GAGCCTAA	-0.0774 ± 0.0028
AAAAATTT	0.164 ± 0.0071
AATACACG	0.256 ± 0.027
TAAGAACA	0.239 ± 0.0029
GAATTCCA	0.017 ± 0.13
CTCCATTC	0.102 ± 0.029
AATAGTAG	0.0461 ± 0.02
ATTCGTGC	0.0424 ± 0.086
TGGGAAAA	0.0021 ± 0.034
CAAGGATA	0.00143 ± 0.082
AACGTTAG	0.091 ± 0.026

Sequence	PBM 8-mer E-score
TAACGAGA	0.263 ± 0.054
AAACATGA	0.169 ± 0.031
AGTCGTGC	-0.11 ± 0.024
CGCTCTCC	-0.192 ± 0.091
TTATTGAA	0.3 ± 0.045
AACTATAA	0.229 ± 0.044
AGGCCGTC	-0.184 ± 0.049
CACCAGGG	-0.137 ± 0.034
AAGTGTCG	0.0406 ± 0.12
CTGAGTTA	-0.0809 ± 0.031
CATCCATC	0.0727 ± 0.029
CTAATAAC	0.19 ± 0.074
CATTATTA	0.242 ± 0.051
ACATGTGA	0.313 ± 0.063
TATAAATA	0.2587 ± 0.0014
CGTCTCGC	-0.117 ± 0.017
AGCGTGAT	0.25 ± 0.013
CATGAATA	0.192 ± 0.13
AGTACTAG	0.029 ± 0.019
AATAACAA	0.271 ± 0.0084
CCAGGCTA	-0.296 ± 0.027
AACATACA	0.252 ± 0.0071
TACTTCTA	0.272 ± 0.091
ACGTGCCG	0.207 ± 0.098
TAATACCA	0.24 ± 0.014

Sequence	PBM 8-mer E-score
GATCCGAA	-0.13 ± 0.057
AAGATGAG	-0.0108 ± 0.035
CACCTAGC	0.0921 ± 0.017
TATGAATA	0.159 ± 0.029
ATAAAGCA	0.243 ± 0.037
ACATCATA	0.249 ± 0.038
AAGCAAAT	0.172 ± 0.025
TCATATAA	0.227 ± 0.06
AACACCAA	0.239 ± 0.018
CAGATGTA	0.138 ± 0.011
ATGTTACC	0.106 ± 0.016
CCACGGGG	-0.281 ± 0.017
AAGTAACA	0.152 ± 0.018
AGTTAGTA	0.27 ± 0.033
ACATTATA	0.21 ± 0.031
GAAACACA	0.0586 ± 0.066
CACATAAA	0.2193 ± 0.00038
CTAAGGTA	0.0373 ± 0.061
CCCTCATA	0.135 ± 0.065
AGAGCATA	0.0465 ± 0.086
ATTACGGA	0.0432 ± 0.041
ATTCGCCA	-0.152 ± 0.018
GATAAAGA	0.195 ± 0.048
AGGTTTCA	-0.031 ± 0.018
AATACACA	0.308 ± 0.05

Sequence	PBM 8-mer E-score
ACTGGACT	-0.0734 ± 0.014
CTGTAGGC	-0.151 ± 0.011
GGTTTGTA	-0.00997 ± 0.022
ATGGATCG	-0.294 ± 0.055
AACCTGAA	0.0509 ± 0.081
ACATGCAG	0.032 ± 0.14
GAATATAC	0.157 ± 0.014
ACGAGTGA	-0.0322 ± 0.14
GAATATAA	0.264 ± 0.023
TAATATTA	0.337 ± 0.011
CGGCGGAC	-0.282 ± 0.091
AACAAATG	0.155 ± 0.052
ATCACATC	0.00749 ± 0.048
TATATTAA	0.179 ± 0.025
AAAGATCG	-0.152 ± 0.035
ATATGCCG	0.0671 ± 0.1
GTCATAAA	0.193 ± 0.01
CGGCTACC	-0.274 ± 0.058
AGACATAG	-0.014 ± 0.18
GTCCAGGA	-0.157 ± 0.032
GAGGTGGA	-0.138 ± 0.1
ACGTGAAT	0.235 ± 0.083
CCACGCGG	0.416 ± 0.005
AATTTGAA	0.149 ± 0.027
AACTACGA	0.0584 ± 0.13
